Test results reported in PubChem BioAssay AID588382 (National Center for Advancing Translational Sciences (NCATS), 2011).
Out of some 1,300 compounds screened, about 150 (12%) were called active. Roughly 30% stayed inconclusive and do not appear here. The entries come from a sample that favours actives as a whole. A number with no mark means an inactive call. The call rests on the fitted dose curve; in most records, active means well fitted cell-killing curve with a large enough effect; inconclusive means small, poorly fitted or top-dose-only effect, or effect the other way; inactive means flat fitted curve, though single readings scatter.

Assay: qHTS of small molecules that selectively kill Giardia lamblia: Hit Validation in HepG2 cytotox;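 further: compound exposure lasted overnight at 37 deg C; nearly all actives have a fitted effect of over 55% in size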;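 on activity change, negative = cytotoxicity: viability measured as cellular ATP by ATPLite luminescence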
Settings: cell viability; Potency: HepG2 cytotoxicity; series mostly up to 38.3 µM; activity change, negative = cytotoxicity: at the top concentration
Procedure, shortened: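 Counterscreen cytotoxicity: ATPLite luminescence (15 min, room temperature) measured in HepG2 cells exposed overnight at 37 deg C to pin-transferred compound (23 nL) after overnight pre-incubation.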
On the % scale 0 is the no-effect control and ±100 the full control effect; potency means the concentration at half of the fitted maximal effect.

Row | SMILES | Potency | activity change, negative = cytotoxicity
1 | CN(C)CCCN=c1cc(-c2ccccc2)oc2ccc(Cl)cc12 |  | -8.36%
2 | O=C(Nc1nc2c(Cl)cccc2s1)c1ccc([N+](=O)[O-])o1 |  | -7.01%
3 | COc1ccc2nc(COC(=O)c3cccc([N+](=O)[O-])c3)c(C(C)=O)[n+]([O-])c2c1 |  | 27.3%
4 | Cn1nc(N)c2c(-c3ccc(Cl)cc3)c(C#N)c(N)nc21 |  | 18.2%
5 | O=C(Cc1ccc(-n2c(=O)c3sccc3n(CC(=O)Nc3ccccc3)c2=O)cc1)NCc1ccco1 |  | 10.6%
6 | CC12CCC(C(=O)Nc3ncc([N+](=O)[O-])s3)(OC1=O)C2(C)C (stereo unspecified) |  | -9.04%
7 | Cc1ccnc(NC(=O)c2ccc3c(c2)OCO3)c1 | 0.585 µM (active) | 
8 | CCCCCN=Cc1c(C)[nH]n(-c2nc3ccccc3s2)c1=O | 0.329 µM (active) | 
9 | Cc1ccc(CN=c2c([N+](=O)[O-])nn(-c3cccc(C)c3)n2O)cc1 |  | 9.21%
10 | O=[N+]([O-])c1ccc(/C=N/Nc2nc(N3CCCC3)nc(N3CCCC3)n2)o1 |  | 27.3%
11 | Cc1nnc(N/N=C/c2cccs2)[nH]c1=O | 2.07 µM (active) | 
12 | NCCCn1c(C(=O)c2ccc(Cl)cc2)c2ccc(C(F)(F)F)cc2[n+]1[O-] |  | 0.602%
13 | COc1cccc2sc(N3CCN(C(=O)c4ccc([N+](=O)[O-])o4)CC3)nc12 |  | 5.93%
14 | COc1cc(NC(=O)c2ccc([N+](=O)[O-])o2)ccc1NC(=O)c1cccs1 | 14.7 µM (active) | 
15 | CC(=O)c1c(C)n([O-])c2ccc(C)cc2[n+]1=O |  | 6.07%
16 | CCCC12CN3CC(C)(CN(C1)C3c1ccc([N+](=O)[O-])o1)C2=O (stereo unspecified) |  | 23.5%
17 | COc1ccc(/C=N/Nc2cc(C)nc3c(C)cccc23)cc1 | 13.1 µM (active) | 
18 | CCc1cc(=O)oc2cc(C)cc(OCC(=O)NC3CCN(Cc4ccccc4)CC3)c12 |  | 4.04%
19 | COc1ccccc1-c1nnc(C2CCN(S(=O)(=O)c3cccc([N+](=O)[O-])c3)CC2)o1 |  | -11.8%
20 | O=[N+]([O-])c1ccc(/C=C/C2=NN(c3ccccc3)C(c3ccco3)C2)o1 (stereo unspecified) |  | 0.147%
21 | O=C1NCCN1c1ncc([N+](=O)[O-])s1 |  | 13%
22 | C=C1C=C(C)n2ncc(C(=O)Nc3ccc(C)cn3)c2N1 |  | -8.35%

Row | SMILES | Potency | activity change, negative = cytotoxicity
23 | NC(=O)c1oc2ccccc2c1NC(=O)c1ccc([N+](=O)[O-])o1 | 2.61 µM (active) | 
24 | CN(C(=O)c1ccc(N2CCCCC2)c([N+](=O)[O-])c1)C1CCS(=O)(=O)C1 (stereo unspecified) |  | 11.3%
25 | Cc1cc(NC(=O)c2ccc([N+](=O)[O-])o2)ccc1NC(=O)c1ccco1 | 2.93 µM (active) | 
26 | CCOC(=O)C1CCN(c2ccc([N+](=O)[O-])c(C(C)=O)c2)CC1 |  | 16.6%
27 | COc1cc2nc(N3CCCCC3)nc(NC3CCN(Cc4ccccc4)CC3)c2cc1OC | 2.93 µM (active) | 
28 | COc1ccc(C(=O)CC(SCC(NC(C)=O)C(=O)O)c2ccc(Cl)cc2)cc1OC (stereo unspecified) |  | 21.9%
29 | Cc1ccc(S(=O)(=O)N2[C@@H](c3ccccc3)C(C(=O)O)=CC[C@H]2c2cccc(Cl)c2)cc1 |  | 6.16%
30 | COc1ccc(C(=S)NC2CCCCC2)cc1 |  | 8.79%
31 | COc1ccc(N2CCCC2)c(NC(=O)c2ccc([N+](=O)[O-])o2)c1 |  | 14%
32 | Cc1ccc(N=c2c([N+](=O)[O-])nn(-c3ccccc3)n2O)c(C)c1 |  | -15.1%
33 | CN1CCN(c2ccc(NC(=O)c3ccc([N+](=O)[O-])o3)cc2Cl)CC1 | 3.69 µM (active) | 
34 | O=C1C(c2ccncc2)=C(O)c2ccccc21 | 5.85 µM (active) | 
35 | CC(=O)Nc1ccc(NS(=O)(=O)c2ccc(C)cc2)c([N+](=O)[O-])c1 |  | 11.2%
36 | Cc1ncc(CO)c(/C=N/NC(=O)c2cc3c(s2)CCCC3)c1O | 2.07 µM (active) | 
37 | COc1ccccc1C1OC2=C(Nc3ccc([N+](=O)[O-])cc3N2)C1=O (stereo unspecified) |  | 5.53%
38 | CCN(CC(=O)NCc1cccs1)C(=O)c1ccc([N+](=O)[O-])o1 |  | -18.8%
39 | O=C(Nc1cccc(NC(=O)c2ccccc2Cl)c1)c1ccc([N+](=O)[O-])o1 | 2.61 µM (active) | 
40 | COc1ccc(CNC(=O)COc2cccnc2[N+](=O)[O-])cc1OC |  | 6.39%
41 | c1ccc(-c2nc(-c3cnc4ccccc4n3)cs2)cc1 |  | -21.7%
42 | Cc1ccc(CSc2nc3ccncc3[nH]2)cc1 | 0.369 µM (active) | 
43 | CC(C)(C)C(=O)N1CCN(c2ccc(NC(=O)c3ccc([N+](=O)[O-])o3)cc2)CC1 | 6.56 µM (active) | 
44 | Cc1nc2ccccn2c1C(=O)N/N=C/c1ccc([N+](=O)[O-])o1 | 14.7 µM (active) | 

Row | SMILES | Potency | activity change, negative = cytotoxicity
45 | N/C(=N/OC(=O)c1ccc(Cl)cc1)c1ncc([N+](=O)[O-])s1 |  | 13.6%
46 | O=c1[nH]c2cccnc2n1-c1ccc([N+](=O)[O-])cc1 |  | 17%
47 | N#Cc1sc(NCc2cccc(Cl)c2)nc1Cl |  | -3.86%
48 | Cc1ccc(C(C(=O)NCc2ccco2)N(C(=O)CNC(=O)c2cccs2)c2c(C)cccc2C)cc1 (stereo unspecified) |  | 2.07%
49 | Cc1cc2ccccn2c1C(=O)c1ccc([N+](=O)[O-])cc1[N+](=O)[O-] |  | 12.4%
50 | Cc1cccc(-n2ncc3c(N4CCCC4)ncnc32)c1 | 2.07 µM (active) | 
51 | N#C/C(=C\c1ccc(O)c([N+](=O)[O-])c1)C(=O)NCc1ccccc1 |  | 14.5%
52 | O=C(CSc1nnc(NC(=O)c2c(F)cccc2F)s1)Nc1ccc(F)cc1 |  | 5.56%
53 | O=C(Nc1ccc2oc(-c3ccccc3F)nc2c1)c1ccc([N+](=O)[O-])o1 |  | 16.3%
54 | Cc1ccc2nc(N/N=C\c3ccc([N+](=O)[O-])o3)nc(-c3ccccc3)c2c1 |  | -6.52%
55 | CCOn1c(=O)c(-c2cccc([N+](=O)[O-])c2)[n+]([O-])c2ccccc21 |  | 1.56%
56 | Cc1ccc(NC(=S)NNc2ccc([N+](=O)[O-])cc2S(=O)(=O)Nc2ccccc2C(=O)O)cc1C |  | 9.64%
57 | CC(NC(=O)COc1cccnc1[N+](=O)[O-])c1ccc(F)cc1 (stereo unspecified) |  | 20.7%
58 | COC(=O)c1cc(NC(=O)c2cc(C(C)(C)C)nn2Cc2ccc(F)cc2)ccc1N1CCOCC1 |  | 0.619%
59 | CCCc1nc2c(=O)n(C)c(=O)nc-2n(C)n1 | 8.26 µM (active) | 
60 | Cc1ccc(NC(=O)c2ccc([N+](=O)[O-])o2)cc1S(=O)(=O)N1CCOCC1 | 13.1 µM (active) | 
61 | O=c1cc[nH]c2ccc([N+](=O)[O-])cc12 |  | 22.3%
62 | CC1(C)Oc2cc3oc(-c4cc(O)cc(O)c4)cc3cc2CC1O (stereo unspecified) | 5.85 µM (active) | 
63 | CCOc1cc([N+](=O)[O-])cc(/C=C2/NC(=O)N(Cc3ccccc3F)C2=O)c1O |  | 11.1%
64 | Cc1ccc(C)c(Sc2ccc(NC(=O)CCl)cc2)c1 |  | -24.4%
65 | O=C(CSc1ccsc1[N+](=O)[O-])NCCc1ccc(Cl)cc1 |  | 19.5%
66 | Cc1[nH]n(C2=NCCS2)c(=O)c1N=Nc1cccc(C(F)(F)F)c1 | 4.65 µM (active) | 
